{"source": "PubChem BioAssay", "key": {"[1]": {"assay": "liver-stage malaria parasite growth inhibition, primary screen, cell-based, HepG2, luciferase luminescence, HepG2 viability (AID 624349; in the data active = parasite load remaining mostly below about 12%, no sharp cut-off; inactive = mostly above about 10%;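 as to all read-outs here: 100% = mean of DMSO negative control wells on the same plate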)", "details": "P. berghei liver stage in HepG2, luciferase luminescence, concentration not given here; parasite load remaining: stronger effect = lower value; viability: measured here: HepG2 viability without parasites"}, "[2]": {"assay": "differential killing of epithelial or mesenchymal cells, primary screen, imaging, PC-3E GFP, TEM4-18 mCherry, co-culture (AID 1345086);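 as to all read-outs here: cells exposed to compound for 72 h before imaging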;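 as to red/green cell ratio (normalised): normalised mesenchymal count divided by normalised epithelial count so high means epithelial killing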", "details": "imaging cell counts, at 1 µM; for red/green cell ratio (normalised): actives lie on both sides, counts scaled to control wells, 1 = unselective"}, "[3]": {"assay": "sensitizers of A549 cells to miR-34 induction, primary screen, imaging, A549 dox-inducible miR-34, nuclei and caspase counts (AID 1347080;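 active = compounds whose cell count with miR-34 switched on is under 0.7 times the count with it off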)", "details": "A549 miR-34 inducible, Hoechst nuclei count, 48 h"}, "[4]": {"target": "NAD(+) hydrolase SARM1 (Homo sapiens) (UniProt Q6SZW1)", "sequence (Q6SZW1 whole entry, looked up)": "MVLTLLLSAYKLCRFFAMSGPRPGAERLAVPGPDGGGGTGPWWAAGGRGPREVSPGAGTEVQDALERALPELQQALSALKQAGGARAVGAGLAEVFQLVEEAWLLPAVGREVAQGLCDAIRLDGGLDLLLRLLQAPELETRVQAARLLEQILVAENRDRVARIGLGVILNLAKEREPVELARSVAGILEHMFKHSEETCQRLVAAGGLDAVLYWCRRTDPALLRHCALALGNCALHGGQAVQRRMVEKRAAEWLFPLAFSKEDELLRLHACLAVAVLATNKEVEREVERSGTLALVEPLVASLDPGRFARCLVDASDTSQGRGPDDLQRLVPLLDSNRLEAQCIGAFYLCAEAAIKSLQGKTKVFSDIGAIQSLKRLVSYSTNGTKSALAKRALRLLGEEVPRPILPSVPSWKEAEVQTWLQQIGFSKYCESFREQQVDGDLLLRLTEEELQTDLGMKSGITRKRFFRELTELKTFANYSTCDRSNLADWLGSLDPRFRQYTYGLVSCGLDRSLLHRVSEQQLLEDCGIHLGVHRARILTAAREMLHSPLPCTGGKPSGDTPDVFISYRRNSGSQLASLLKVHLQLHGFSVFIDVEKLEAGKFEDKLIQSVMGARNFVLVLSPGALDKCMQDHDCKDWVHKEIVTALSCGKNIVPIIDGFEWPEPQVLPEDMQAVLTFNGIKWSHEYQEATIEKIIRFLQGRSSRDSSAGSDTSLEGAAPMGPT", "assay": "SARM1 TIR NADase inhibitors, cell lysate, NAD-Glo luminescence (AID 1508614;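 active = compound whose remaining NAD level is above about 45 nM, limit read from the data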)", "details": "SAM-TIR HEK293T lysate NADase, at 1 µM, stronger effect = higher value"}, "[5]": {"target": "Mitogen-activated protein kinase 7 (Homo sapiens) (UniProt Q13164)", "sequence (Q13164 whole entry, looked up, the tested form may be a part)": "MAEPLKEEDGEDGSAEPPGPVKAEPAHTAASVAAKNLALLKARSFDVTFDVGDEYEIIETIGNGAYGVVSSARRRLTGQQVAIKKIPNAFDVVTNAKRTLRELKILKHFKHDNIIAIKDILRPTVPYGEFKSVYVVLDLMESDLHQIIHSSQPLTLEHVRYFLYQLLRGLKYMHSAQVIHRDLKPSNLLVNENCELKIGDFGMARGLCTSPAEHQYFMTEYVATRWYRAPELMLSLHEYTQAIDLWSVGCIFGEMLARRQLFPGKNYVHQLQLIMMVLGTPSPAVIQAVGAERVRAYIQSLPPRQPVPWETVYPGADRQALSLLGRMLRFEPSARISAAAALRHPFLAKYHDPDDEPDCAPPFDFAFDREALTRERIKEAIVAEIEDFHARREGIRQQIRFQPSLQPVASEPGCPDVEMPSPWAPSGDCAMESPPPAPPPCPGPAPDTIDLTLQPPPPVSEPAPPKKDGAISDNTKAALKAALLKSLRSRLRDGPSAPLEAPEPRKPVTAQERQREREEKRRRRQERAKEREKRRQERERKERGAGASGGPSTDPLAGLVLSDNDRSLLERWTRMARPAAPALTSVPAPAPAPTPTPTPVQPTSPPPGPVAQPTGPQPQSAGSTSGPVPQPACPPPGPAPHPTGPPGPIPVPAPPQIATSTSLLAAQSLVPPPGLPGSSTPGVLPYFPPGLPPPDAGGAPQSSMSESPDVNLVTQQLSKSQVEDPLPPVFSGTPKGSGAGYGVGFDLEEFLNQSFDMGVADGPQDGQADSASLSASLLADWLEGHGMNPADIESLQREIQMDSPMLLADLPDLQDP", "assay": "ERK5 transactivation activators in reporter cells, primary screen, cell-based, HTS (AID 1508626;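 active = luciferase signal above three times the same-plate solvent-only control wells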;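 also: luciferase driven by Gal4-ERK5 fusion binding five Gal4 sites before minimal TATA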)", "details": "HeLa Gal4-ERK5 transactivation, 18 h, at 5 µM, stronger effect = higher value"}, "[6]": {"details": "measured here: epithelial PC-3E GFP cell survival"}, "[7]": {"details": "measured here: mesenchymal TEM4-18 mCherry cell survival"}}, "note": "Activity calls are given as the source filed them.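 The calls were made as follows, unless noted: active = compounds killing one labelled cell type while sparing the other, by normalised counts and ratio limits, not self-fluorescent; inactive = the rest.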"}
{"molecule": "OC[C@@H](O)C(O[C@@H]1O[C@H](CO)[C@H](O)[C@H](O)[C@H]1O)[C@H](O)[C@@H](O)CO", "note": "(stereo partly drawn)", "values": [{"measurement": "parasite load remaining", "setting": "[1]", "value": "63.4% (inactive)"}, {"measurement": "viability", "setting": "[1]", "value": 99.9, "unit": "%"}, {"measurement": "red/green cell ratio (normalised)", "setting": "[2]", "value": "1.21 (inactive)"}, {"measurement": "normalised cell number", "setting": "[2]; [6]", "value": 0.87}, {"measurement": "normalised cell number", "setting": "[2]; [7]", "value": 1.06}, {"measurement": "fold change", "setting": "[3]; stronger effect = lower value, cell number ratio, induced over uninduced", "value": "0.87 (inactive)"}, {"measurement": "fold change", "setting": "[3]; measured here: relative caspase fold change +Dox/-Dox", "value": 4.32}, {"measurement": "cell count", "setting": "[3]; measured here: total cells with miR-34 induction, stronger effect = lower value", "value": 11300}, {"measurement": "cell count", "setting": "[3]; measured here: total cells without miR-34 induction", "value": 13000}]}
{"molecule": "CC(C)(C)NC[C@H](O)COc1ccccc1C1CCCC1", "values": [{"measurement": "red/green cell ratio (normalised)", "setting": "[2]", "value": "1.04 (inactive)"}, {"measurement": "normalised cell number", "setting": "[2]; [6]", "value": 1.13}, {"measurement": "normalised cell number", "setting": "[2]; [7]", "value": 1.17}, {"measurement": "remaining NAD", "setting": "[4]", "value": "10 nM (inactive)"}]}
{"molecule": "COc1cc(OC)c2c(=O)c(O)c(-c3ccc(OC)c(OC)c3)oc2c1", "values": [{"measurement": "red/green cell ratio (normalised)", "setting": "[2]", "value": "0.83 (inactive)"}, {"measurement": "normalised cell number", "setting": "[2]; [6]", "value": 1.23}, {"measurement": "normalised cell number", "setting": "[2]; [7]", "value": 1.02}, {"measurement": "luciferase signal", "setting": "[5]", "value": "64 AU (inactive)"}]}
{"molecule": "O=S(=O)(O)c1cc(N=C=S)ccc1/C=C/c1ccc(N=C=S)cc1S(=O)(=O)O", "values": [{"measurement": "red/green cell ratio (normalised)", "setting": "[2]", "value": "0.86 (inactive)"}, {"measurement": "normalised cell number", "setting": "[2]; [6]", "value": 1.29}, {"measurement": "normalised cell number", "setting": "[2]; [7]", "value": 1.11}, {"measurement": "luciferase signal", "setting": "[5]", "value": "52 AU (inactive)"}]}
{"molecule": "C/C1=C/CC(C)(C)/C=C/C/C(C)=C/CC1", "values": [{"measurement": "red/green cell ratio (normalised)", "setting": "[2]", "value": "0.95 (inactive)"}, {"measurement": "normalised cell number", "setting": "[2]; [6]", "value": 1.06}, {"measurement": "normalised cell number", "setting": "[2]; [7]", "value": 1.01}, {"measurement": "luciferase signal", "setting": "[5]", "value": "60 AU (inactive)"}]}
{"molecule": "CC(C)(N=NC(C)(C)C(=N)N)C(=N)N", "values": [{"measurement": "red/green cell ratio (normalised)", "setting": "[2]", "value": "1.04 (inactive)"}, {"measurement": "normalised cell number", "setting": "[2]; [6]", "value": 1.17}, {"measurement": "normalised cell number", "setting": "[2]; [7]", "value": 1.22}, {"measurement": "luciferase signal", "setting": "[5]", "value": "20 AU (inactive)"}]}
{"molecule": "CC(=O)O[C@H]1C[C@@H](O)C(C)(C)C2C[C@@H](OC(C)=O)[C@]3(C)C(CC[C@@]4(C)[C@H](c5ccoc5)OC(=O)C5OC543)[C@]21C", "note": "(stereo partly drawn)", "values": [{"measurement": "red/green cell ratio (normalised)", "setting": "[2]", "value": "0.84 (inactive)"}, {"measurement": "normalised cell number", "setting": "[2]; [6]", "value": 0.84}, {"measurement": "normalised cell number", "setting": "[2]; [7]", "value": 0.7}, {"measurement": "luciferase signal", "setting": "[5]", "value": "40 AU (inactive)"}]}
{"molecule": "C=CCS(=O)C[C@H](N)C(=O)O", "note": "(stereo partly drawn)", "values": [{"measurement": "red/green cell ratio (normalised)", "setting": "[2]", "value": "0.94 (inactive)"}, {"measurement": "normalised cell number", "setting": "[2]; [6]", "value": 1.04}, {"measurement": "normalised cell number", "setting": "[2]; [7]", "value": 0.98}, {"measurement": "luciferase signal", "setting": "[5]", "value": "128 AU (inactive)"}]}
{"molecule": "O=C(/C=C/c1ccccc1)c1ccc(O)cc1O", "values": [{"measurement": "red/green cell ratio (normalised)", "setting": "[2]", "value": "0.95 (inactive)"}, {"measurement": "normalised cell number", "setting": "[2]; [6]", "value": 1.05}, {"measurement": "normalised cell number", "setting": "[2]; [7]", "value": 1}, {"measurement": "luciferase signal", "setting": "[5]", "value": "52 AU (inactive)"}]}
{"molecule": "C[C@@H]1O[C@@H](O[C@H]2[C@H](Oc3cc(O)c4c(=O)cc(-c5ccc(O)cc5)oc4c3)O[C@H](CO)[C@@H](O)[C@@H]2O)[C@H](O)[C@H](O)[C@H]1O", "values": [{"measurement": "red/green cell ratio (normalised)", "setting": "[2]", "value": "1.02 (inactive)"}, {"measurement": "normalised cell number", "setting": "[2]; [6]", "value": 0.87}, {"measurement": "normalised cell number", "setting": "[2]; [7]", "value": 0.89}, {"measurement": "luciferase signal", "setting": "[5]", "value": "56 AU (inactive)"}]}
{"molecule": "O=c1cc(-c2ccc(O)cc2)oc2cc(O)ccc12", "values": [{"measurement": "red/green cell ratio (normalised)", "setting": "[2]", "value": "0.77 (inactive)"}, {"measurement": "normalised cell number", "setting": "[2]; [6]", "value": 1.28}, {"measurement": "normalised cell number", "setting": "[2]; [7]", "value": 0.98}, {"measurement": "luciferase signal", "setting": "[5]", "value": "180 AU (active)"}]}
{"molecule": "CC(=O)Oc1cc(C)c2c(c1C(OC(C)=O)OC(C)=O)Oc1c(c(C)c(OC(C)=O)c3c1C(OC(C)=O)OC3=O)OC2=O", "note": "(stereo not drawn)", "values": [{"measurement": "red/green cell ratio (normalised)", "setting": "[2]", "value": "0.89 (inactive)"}, {"measurement": "normalised cell number", "setting": "[2]; [6]", "value": 1.03}, {"measurement": "normalised cell number", "setting": "[2]; [7]", "value": 0.92}, {"measurement": "luciferase signal", "setting": "[5]", "value": "124 AU (inactive)"}]}
